The nature of assay [1]: antimalarial activity against Dd2 strain (AID 2302;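 active = growth inhibition above 50% at the single 2 µM test dose, taken to imply half-maximal potency below 2 µM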;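 also: 0% = DMSO untreated growth and 100% = chloroquine plus artemisinin killed control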). Particulars: P. falciparum Dd2 in RBCs, LDH growth readout, 72 h; at 2 µM; stronger effect = higher value.
The nature of assay [2]: HepG2 cytotoxicity, primary screen, cytotoxicity control for P. falciparum antimalarial project, cell-based, ATP luminescence (AID 2303;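 active = inhibition above 50%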;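 also: 0% = DMSO wells and 100% = digitonin-killed cells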). The settings on record: HepG2 viability, 24-48 h, at 10 µM, stronger effect = higher value.
The target in assay [3] is L-lactate dehydrogenase (Plasmodium falciparum (isolate CDC / Honduras)) (UniProt Q27743). Description: PfLDH activity inhibition – cell lysate, 3D7 strain, counter-screen for P. falciparum growth inhibition project (AID 2304).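 Also: 0% = vehicle and 100% = reference inhibitor.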 The settings on record: P. falciparum 3D7 crude extract, LDH APAD/NBT absorbance; at 2 µM; stronger effect = higher value. On the technique in general: Counterscreens check selectivity or assay interference.
Chain of L-lactate dehydrogenase (Plasmodium falciparum (isolate CDC / Honduras)) (Q27743 whole entry, looked up): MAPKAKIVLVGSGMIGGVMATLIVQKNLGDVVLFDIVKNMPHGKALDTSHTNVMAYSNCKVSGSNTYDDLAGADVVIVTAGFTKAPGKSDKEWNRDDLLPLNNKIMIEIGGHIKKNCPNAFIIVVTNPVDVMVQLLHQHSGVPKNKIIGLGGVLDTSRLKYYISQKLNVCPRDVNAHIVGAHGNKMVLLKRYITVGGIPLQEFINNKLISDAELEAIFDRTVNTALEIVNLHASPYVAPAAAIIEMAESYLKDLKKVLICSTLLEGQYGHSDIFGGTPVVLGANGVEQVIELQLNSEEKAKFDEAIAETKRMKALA

Assay [4] in a line: inhibition of 3D7 malaria parasite growth – strain 3D7 (AID 2306).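 Also: 0% = DMSO wells and 100% = chloroquine plus artemisinin control wells.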 The settings on record: P. falciparum 3D7 erythrocytic growth, LDH absorbance, 72 h; at 2 µM; stronger effect = higher value.
Assay [5] has as its target Calcium-dependent protein kinase 1 (Plasmodium falciparum (isolate 3D7)) (UniProt P62344). The assay is described as follows: PfCDPK1 kinase inhibitors, biochemical, TCAMS library (AID 1159585; cut-off not given, nearly all actives have IC50 up to about 0.98 µM;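 also: inhibitors leave more ATP so luminescence rises with inhibition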). Particulars: recombinant PfCDPK1, Kinase-Glo ATP depletion luminescence. For orientation: Kinase-Glo measures the ATP left after a reaction by luminescence.
Assay [6] addresses Plasmodium falciparum protein kinase 6 (PK6, PF3D7_1337100) (UniProt Q8IDW1). The assay is described as follows: PfPK6 kinase inhibitors, biochemical, TCAMS library (AID 1159586). The settings on record: recombinant PfPK6, Kinase-Glo ATP depletion luminescence.
Assay [7] has as its target Protein kinase 7 (PK7), Plasmodium falciparum 3D7 (PF3D7_0213400) (UniProt Q7YTF7). Description: inhibition of Plasmodium PK7 catalytic activity – biochemical, TCAMS antimalarial set, Kinase-Glo luminescence (AID 1159587). Particulars: recombinant PfPK7, Kinase-Glo ATP depletion luminescence.
Assay [8] addresses Calcium-dependent protein kinase 4 (Plasmodium falciparum (isolate 3D7)) (UniProt Q8IBS5). The assay is described as follows: PfCDPK4 kinase inhibitors, biochemical, TCAMS library (AID 1159588; cut-off not given, nearly all actives have IC50 up to about 0.91 µM). Particulars: recombinant PfCDPK4, Kinase-Glo ATP depletion luminescence.

For 21 compounds, growth inhibition, inhibition and outcome results are on record in PubChem BioAssay.

Values without a mark were called inactive. For part of these data: Entries with a potency or affinity are not part of this list. Calls of active or inactive are those of the source. Unless noted, no rule for the calls is given here.

The term inhibition denotes the change of the read-out against control, counted positive when it falls.

Chain of Protein kinase 7 (PK7), Plasmodium falciparum 3D7 (PF3D7_0213400) (Q7YTF7 1-343): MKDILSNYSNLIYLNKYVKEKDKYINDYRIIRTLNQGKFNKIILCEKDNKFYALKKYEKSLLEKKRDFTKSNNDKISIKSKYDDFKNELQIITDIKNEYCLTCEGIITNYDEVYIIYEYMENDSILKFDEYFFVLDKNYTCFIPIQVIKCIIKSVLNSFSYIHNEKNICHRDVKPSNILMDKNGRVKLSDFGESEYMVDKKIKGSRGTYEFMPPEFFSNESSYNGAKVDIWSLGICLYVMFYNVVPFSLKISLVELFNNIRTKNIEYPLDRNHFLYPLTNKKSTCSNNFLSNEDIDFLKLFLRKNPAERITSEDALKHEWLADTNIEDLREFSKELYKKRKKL
Chain of Plasmodium falciparum protein kinase 6 (PK6, PF3D7_1337100) (Q8IDW1 1-305): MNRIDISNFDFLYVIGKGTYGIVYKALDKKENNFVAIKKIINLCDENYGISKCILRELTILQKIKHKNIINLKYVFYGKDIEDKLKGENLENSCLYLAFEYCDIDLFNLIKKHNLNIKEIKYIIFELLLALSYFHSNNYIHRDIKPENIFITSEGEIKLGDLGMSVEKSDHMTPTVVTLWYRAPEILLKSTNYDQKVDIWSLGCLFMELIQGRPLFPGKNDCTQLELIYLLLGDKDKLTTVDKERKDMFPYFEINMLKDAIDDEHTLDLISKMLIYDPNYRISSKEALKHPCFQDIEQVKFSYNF
Chain of Calcium-dependent protein kinase 1 (Plasmodium falciparum (isolate 3D7)) (P62344 whole entry, looked up): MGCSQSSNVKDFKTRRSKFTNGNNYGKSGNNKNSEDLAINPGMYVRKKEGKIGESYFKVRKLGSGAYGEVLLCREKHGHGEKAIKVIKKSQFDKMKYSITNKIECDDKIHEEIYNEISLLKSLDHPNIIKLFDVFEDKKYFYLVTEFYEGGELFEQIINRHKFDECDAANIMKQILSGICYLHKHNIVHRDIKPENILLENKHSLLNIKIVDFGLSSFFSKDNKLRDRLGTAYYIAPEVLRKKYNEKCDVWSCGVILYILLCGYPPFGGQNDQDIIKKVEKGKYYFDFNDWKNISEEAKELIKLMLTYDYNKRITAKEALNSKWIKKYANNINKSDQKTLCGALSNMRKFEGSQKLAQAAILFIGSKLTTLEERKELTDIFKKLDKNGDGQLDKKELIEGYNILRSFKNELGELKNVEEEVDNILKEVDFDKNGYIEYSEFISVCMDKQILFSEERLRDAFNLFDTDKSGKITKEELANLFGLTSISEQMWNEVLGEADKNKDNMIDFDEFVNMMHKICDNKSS
Chain of Calcium-dependent protein kinase 4 (Plasmodium falciparum (isolate 3D7)) (Q8IBS5 whole entry, looked up): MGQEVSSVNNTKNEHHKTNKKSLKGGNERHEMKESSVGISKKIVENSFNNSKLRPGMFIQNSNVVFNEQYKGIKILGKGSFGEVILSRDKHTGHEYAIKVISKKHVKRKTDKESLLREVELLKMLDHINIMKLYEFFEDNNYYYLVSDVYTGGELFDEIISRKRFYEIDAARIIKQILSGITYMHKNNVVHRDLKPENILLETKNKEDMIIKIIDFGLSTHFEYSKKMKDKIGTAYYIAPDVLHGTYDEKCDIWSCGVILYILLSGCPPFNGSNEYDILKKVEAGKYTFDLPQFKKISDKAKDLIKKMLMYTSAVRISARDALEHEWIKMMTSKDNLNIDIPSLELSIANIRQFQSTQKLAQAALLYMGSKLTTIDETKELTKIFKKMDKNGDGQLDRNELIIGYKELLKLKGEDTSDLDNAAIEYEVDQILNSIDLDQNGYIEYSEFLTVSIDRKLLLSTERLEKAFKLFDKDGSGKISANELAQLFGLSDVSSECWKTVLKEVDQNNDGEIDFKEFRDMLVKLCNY

In the case of `COc1cc(NCCCNC(=O)c2ccc(Cl)c(Cl)c2)nc2ccccc12`, the growth inhibition is 101% (active) in assay [1] and 99% (active) in assay [4]. Further, the figures for the inhibition in assay [2] and in assay [3] were 48% and 5%, respectively. Besides, the outcome in assay [5], in assay [6], in assay [7] and in assay [8] was inactive.
Consider `COc1ccc(CNc2ccnc(-n3cnc4cc(C)c(C)cc43)n2)cc1Cl`, for which the growth inhibition in assay [1] and in assay [4] was 100% (active) throughout. Moreover, the inhibition was 6% in assay [2] and -8% in assay [3]. Also, the outcome in assay [5], in assay [6], in assay [7] and in assay [8] was inactive.
Turning to `Nc1cc(-c2ccc(Br)cc2O)nc2ccccc12`, the growth inhibition is 50% (active) in assay [1] and 100% (active) in assay [4]. Further, the inhibition in assay [2] was 23%; in assay [3], 0%. Moreover, the result in assay [5], in assay [6], in assay [7] and in assay [8] was inactive.
As to `Cc1c(-c2ccc3c(c2)C(NCCCN2CCCCC2)CC3)cnc(N)c1C` (stereo not drawn), the results for the growth inhibition in assay [1] and in assay [4] were 3% and 97% (active), respectively. Also, the inhibition is 4% in assay [2] and -3% in assay [3]. Moreover, the result in assay [5], in assay [6], in assay [7] and in assay [8] was inactive.
For `NC(N)=NCCCCN(Cc1ccccc1)c1ccccc1`, the growth inhibition in assay [1] was 98% (active); in assay [4], 100% (active). The inhibition in assay [2] and in assay [3] was -4% each time. The outcome in assay [5], in assay [6], in assay [7] and in assay [8] was inactive.
Regarding `Cc1nc(Nc2ccncc2)cc(-c2ccncc2)n1`, the growth inhibition was 3% in assay [1] and 100% (active) in assay [4]. Further, the inhibition was 6% in assay [2] and -2% in assay [3]. Further, the result in assay [5], in assay [6], in assay [7] and in assay [8] was inactive.
`Cc1cc(N2CCCC2)nc(Nc2ccc(NC(=O)c3cccc(F)c3)cc2)n1`: the growth inhibition is 28% in assay [1] and 97% (active) in assay [4]. Further, the results for the inhibition in assay [2] and in assay [3] were 39% and -3%, respectively. Also, the result in assay [5], in assay [6], in assay [7] and in assay [8] was inactive.
On to `CN(C)CCN(C)Cc1cccc(-c2ccc3c(Nc4cc(O)c(Cl)cc4F)ccnc3c2)c1`, for which the values for the growth inhibition in assay [1] and in assay [4] were 70% (active) and 101% (active), respectively. Moreover, the inhibition in assay [2] is 14%; in assay [3], -5%. In addition, the result in assay [5], in assay [6], in assay [7] and in assay [8] was inactive.
As to `N#Cc1nc2ccc(OCCN(Cc3ccccc3C(F)(F)F)c3ccc(C#N)c(C(F)(F)F)c3)cc2s1`, the results for the growth inhibition in assay [1] and in assay [4] were 47% and 93% (active), respectively. Moreover, the results for the inhibition in assay [2] and in assay [3] were 23% and 6%, respectively. Besides, the outcome in assay [5], in assay [6], in assay [7] and in assay [8] was inactive.
Turning to `CCN(CC)CCN(Cc1ccc(-c2ccc(C(F)(F)F)cc2)cc1)C(=O)Cn1c(CCc2cc(F)c(F)c(F)c2)nc(=O)c2ccccc21`, the growth inhibition was 70% (active) in assay [1] and 101% (active) in assay [4]. The inhibition in assay [2] is 31%; in assay [3], -4%. For the same compound, the outcome in assay [5], in assay [6], in assay [7] and in assay [8] was inactive.
Consider `C=CCC(CC=C)N1C(=O)C(c2ccccc2)(c2ccccc2)N=C1N`, for which the growth inhibition in assay [1] was 97% (active); in assay [4], 98% (active). Further, the inhibition in assay [2] is 35%; in assay [3], -3%. Besides, the outcome in assay [5], in assay [6], in assay [7] and in assay [8] was inactive.
Turning to `O=[N+]([O-])c1cccc(C=NNc2ccnc3ccc(C(F)(F)F)cc23)c1`, the growth inhibition in assay [1] is 35%; in assay [4], 96% (active). The inhibition in assay [2] is -6%; in assay [3] it was -2%. Moreover, the outcome in assay [5], in assay [6], in assay [7] and in assay [8] was inactive.
Consider `COc1cccc(CNC(=O)c2ccnc(-c3cccc(CN(C)C4CCN(C)CC4)c3)c2)c1`, for which the figures for the growth inhibition in assay [1] and in assay [4] were 46% and 100% (active), respectively. Besides, the values for the inhibition in assay [2] and in assay [3] were 19% and -1%, respectively. The result in assay [5], in assay [6], in assay [7] and in assay [8] was inactive.
As to `COc1cccc(C(=O)OC2=C3CCC(=O)C3(C)CCC2=O)c1` (stereo not drawn), the growth inhibition in assay [1] was 9%; in assay [4], 93% (active). Further, the figures for the inhibition in assay [2] and in assay [3] were 37% and 2%, respectively. In addition, the result in assay [5], in assay [6], in assay [7] and in assay [8] was inactive.
As to `CN1CCCN(Cc2cccc(-c3ccc(NC(=O)c4cccc(Cl)c4)cc3)c2)CC1`, the growth inhibition in assay [1] is 10%; in assay [4], 90% (active). For the same compound, the results for the inhibition in assay [2] and in assay [3] were 34% and -3%, respectively. Besides, the result in assay [5], in assay [6], in assay [7] and in assay [8] was inactive.
For the compound `OCCN1CCN(Cc2ccc(-c3ccc(-c4nc5ccc(F)cc5[nH]4)cc3)cc2)CC1`, the values for the growth inhibition in assay [1] and in assay [4] were 99% (active) and 101% (active), respectively. Further, the values for the inhibition in assay [2] and in assay [3] were 33% and -5%, respectively. Besides, the outcome in assay [5], in assay [6], in assay [7] and in assay [8] was inactive.
As for `CC(C)N1CCN(C(=O)c2ccc(CN(C)CCCN3CCN(c4cccc(Cl)c4Cl)CC3)s2)CC1`, the growth inhibition in assay [1] is 35%; in assay [4], 94% (active). Further, the inhibition was 74% (active) in assay [2] and 3% in assay [3]. Moreover, the outcome in assay [5], in assay [6], in assay [7] and in assay [8] was inactive.
Turning to `O=C(NCCN1CCOCC1)c1ccc(N2CCC(Oc3ccc4ccccc4c3)CC2)nc1`, the growth inhibition is 30% in assay [1] and 92% (active) in assay [4]. Besides, the values for the inhibition in assay [2] and in assay [3] were 1% and -3%, respectively. In addition, the outcome in assay [5], in assay [6], in assay [7] and in assay [8] was inactive.
For the compound `Cc1cccc2[nH]c(-c3ccc(-c4ccc(CNCc5ccc(CN)cc5)cc4)cc3)nc12`, the growth inhibition in assay [1] is 46%; in assay [4] it was 100% (active). The inhibition in assay [2] was 14%; in assay [3] it was -4%. The result in assay [5], in assay [6], in assay [7] and in assay [8] was inactive.
With `CCOc1ccc(-c2nonc2NC(=O)c2ccc(Cl)cc2)cc1OCC`, the values for the growth inhibition in assay [1] and in assay [4] were 47% and 94% (active), respectively. Also, the inhibition in assay [2] is 28%; in assay [3] it was -2%. Also, the result in assay [5], in assay [6], in assay [7] and in assay [8] was inactive.
For the compound `O=C(Cn1nc(Br)nc1[N+](=O)[O-])NCC1CCCCC1`, the growth inhibition is 57% (active) in assay [1] and 96% (active) in assay [4]. The inhibition is -8% in assay [2] and -5% in assay [3]. Further, the result in assay [5], in assay [6], in assay [7] and in assay [8] was inactive.
